This is an account of results in PMC5540273 (PLoS ONE, 2017).

One assay deals with AAK1. The following applies: n = 1.
A further assay deals with ABL1-nonphosphorylated. The following applies: concentration: 1 μM, replicates: in singlicate; n = 1.
Another assay relates to ABL1-phosphorylated. The following applies: concentration: 1 μM, replicates: in singlicate; n = 1.
Another assay has as its system ABL2. The following applies: concentration: 1 μM, replicates: in singlicate; n = 1.
The next assay deals with ACVR1B. The following applies: concentration: 1 μM, replicates: in singlicate; n = 1.
The next assay deals with ACVR1. To be noted: concentration: 1 μM, replicates: in singlicate; n = 1.
The next assay deals with ACVR2A. To be noted: concentration: 1 μM, replicates: in singlicate; n = 1.
For the next assay, the system named is ACVR2B. The following applies: concentration: 1 μM, replicates: in singlicate; n = 1.
The subject of the next assay is ACVRL1. The following applies: concentration: 1 μM, replicates: in singlicate; n = 1.
The test system of the next assay is T1, ADCK3.
T1 construct: gene CABC1
The following applies: concentration: 1 μM, replicates: in singlicate; n = 1.

The next assay concerns ADCK4. To be noted: concentration: 1 μM, replicates: in singlicate; n = 1.
The test system of another assay is AKT1. To be noted: concentration: 1 μM, replicates: in singlicate; n = 1.
A further assay deals with AKT2. To be noted: concentration: 1 μM, replicates: in singlicate; n = 1.
In the next assay the test system is AKT3. To be noted: concentration: 1 μM, replicates: in singlicate; n = 1.
Another assay concerns ALK. To be noted: concentration: 1 μM, replicates: in singlicate; n = 1.
The test system of a further assay is T2, AMPK-alpha1.
T2 construct: gene PRKAA1
To be noted: concentration: 1 μM, replicates: in singlicate; n = 1.

The next assay relates to T3, AMPK-alpha2.
T3 construct: gene PRKAA2
To be noted: concentration: 1 μM, replicates: in singlicate; n = 1.

The subject of another assay is ANKK1. The following applies: concentration: 1 μM, replicates: in singlicate; n = 1.
Another assay has as its system T4, ARK5.
T4 construct: gene NUAK1
To be noted: concentration: 1 μM, replicates: in singlicate; n = 1.

In the next assay the test system is T5, ASK1.
T5 construct: gene MAP3K5
To be noted: concentration: 1 μM, replicates: in singlicate; n = 1.

The mark [1] stands for this setting: concentration: 1 μM, replicates: in singlicate.

Like-named read-outs stand apart in the source and are kept apart here.
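Also: KINOMEscan kinase panel screen.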

Take `Cl.c1ccc(-c2ccc3c(Nc4ccc5[nH]ccc5c4)ccnc3c2)nc1` [GW440138]: the “%Inh” value with AAK1 (setting [1]) came out at 10%; in the assay on ABL1-nonphosphorylated, 85%; in the assay on ABL1-phosphorylated it was 94.1%; in the assay with ABL2, 48%; in the assay on ACVR1B, 0%; with ACVR1, 55%. The “%Inh” value in the assay on ACVR2A was 29%; with ACVR2B, 89%; in the assay on ACVRL1, 12%; in the assay on ADCK3 it was 2%; in the assay on ADCK4 it was 38%; in the assay with AKT1, 0%. Moreover, the “%Inh” value with AKT2 is given as 0%; with AKT3, 0%; in the assay with ALK it was 25%; in the assay with AMPK-alpha1, 0%; in the assay on AMPK-alpha2 it was 0%; in the assay with ANKK1 it was 11%. The “%Inh” value in the assay on ARK5 is on record as 4%; with ASK1 it was 0%.
As to `Nc1n[nH]c2cnc(-c3ccccc3)cc12` [SB-642124], the “%Inh” value came to 37% with AAK1 (setting [1]); 0% in the assay with ABL1-nonphosphorylated; 0% in the assay on ABL1-phosphorylated; 16% in the assay with ABL2; 0% with ACVR1B; 41% with ACVR1. Besides, the “%Inh” value worked out at 0% with ACVR2A; 13% in the assay on ACVR2B; 0% in the assay on ACVRL1; 19% with ADCK3; 24% with ADCK4; 0% in the assay on AKT1. Also, the “%Inh” value is reported as 8% in the assay on AKT2; 0% in the assay on AKT3; 30% with ALK; 0% in the assay with AMPK-alpha1; 30% in the assay on AMPK-alpha2; 23% in the assay with ANKK1. The “%Inh” value in the assay on ARK5 is on record as 0%; in the assay on ASK1, 6%.
For the molecule `FC(F)(F)c1ccc(/C=C/c2cncnc2Nc2ccc3[nH]c(Cc4ccccc4)nc3c2)cc1` [GW709199], the “%Inh” value in the assay on AAK1 (setting [1]) was found to be 15%; in the assay with ABL1-nonphosphorylated, 35%; with ABL1-phosphorylated, 19%; in the assay on ABL2, 4%; in the assay with ACVR1B, 0%; with ACVR1 it was 0%. Also, the “%Inh” value in the assay with ACVR2A stood at 24%; in the assay with ACVR2B it was 37%; in the assay on ACVRL1, 0%; with ADCK3, 18%; in the assay on ADCK4 it was 0%; with AKT1, 0%. The “%Inh” value in the assay with AKT2 is on record as 0%; in the assay on AKT3, 0%; with ALK it was 23%; in the assay on AMPK-alpha1, 0%; in the assay on AMPK-alpha2, 3%; in the assay with ANKK1, 0%. Besides, the “%Inh” value came to 6% in the assay with ARK5 and 0% with ASK1.
As to `COc1ccc(Nc2nccc(N3CCC(NC(=O)Nc4cccc(OC)c4)C3)n2)cc1` (centres unmarked) [GSK1379742], the “%Inh” value with AAK1 (setting [1]) turned out to be 4%; in the assay on ABL1-nonphosphorylated, 0%; with ABL1-phosphorylated it was 0%; in the assay with ABL2, 12%; with ACVR1B it was 0%; with ACVR1 it was 7%. In addition, the “%Inh” value was determined as 0% in the assay on ACVR2A; 0% in the assay with ACVR2B; 0% in the assay on ACVRL1; 1% in the assay on ADCK3; 14% with ADCK4; 0% with AKT1. For the same molecule, the “%Inh” value with AKT2 was determined as 0%; in the assay with AKT3, 0%; in the assay with ALK, 25%; in the assay with AMPK-alpha1, 1%; in the assay with AMPK-alpha2 it was 0%; in the assay on ANKK1, 0%. The “%Inh” value in the assay with ARK5 is 25%; with ASK1 it was 5%.
As to `O=c1[nH]cc(-c2ccc(N3CCOCC3)cc2)c2sc(-c3cn[nH]c3)cc12` [GSK2276055], the “%Inh” value with AAK1 (setting [1]) is recorded as 23%; in the assay with ABL1-nonphosphorylated, 0%; with ABL1-phosphorylated, 0%; in the assay with ABL2, 0%; in the assay on ACVR1B, 0%; in the assay on ACVR1, 0%. Besides, the “%Inh” value in the assay on ACVR2A worked out at 2%; in the assay with ACVR2B it was 0%; in the assay with ACVRL1 it was 0%; with ADCK3, 0%; with ADCK4, 0%; in the assay with AKT1, 0%. Moreover, the “%Inh” value is reported as 16% with AKT2; 0% in the assay with AKT3; 4% in the assay with ALK; 0% in the assay on AMPK-alpha1; 0% with AMPK-alpha2; 21% with ANKK1. Also, the “%Inh” value is reported as 18% with ARK5 and 0% in the assay with ASK1.
As for `COc1ccc(CNC(=O)NC2CCN(c3ccnc(Nc4ccc(F)cc4)n3)CC2)cc1` [GSK1379788], the “%Inh” value worked out at 13% in the assay with AAK1 (setting [1]); 0% in the assay with ABL1-nonphosphorylated; 0% with ABL1-phosphorylated; 0% in the assay on ABL2; 0% in the assay with ACVR1B; 0% with ACVR1. The “%Inh” value was 0% with ACVR2A; 0% in the assay with ACVR2B; 0% in the assay with ACVRL1; 9% with ADCK3; 49% with ADCK4; 0% with AKT1. Further, the “%Inh” value in the assay on AKT2 was determined as 0%; in the assay on AKT3, 0%; in the assay on ALK it was 20%; with AMPK-alpha1 it was 0%; with AMPK-alpha2, 0%; with ANKK1, 0%. Further, the results for the “%Inh” value in the assay on ARK5 and with ASK1 were 5% and 0%, respectively.
Consider `O=C(Nc1cccc(-c2nn3ccccc3c2-c2ccnc(Nc3cccc(F)c3)n2)c1)c1c(F)ccc(F)c1Cl` [GSK357952], for which the “%Inh” value was 0% in the assay on AAK1 (setting [1]); 26% with ABL1-nonphosphorylated; 0% in the assay with ABL1-phosphorylated; 25% with ABL2; 0% in the assay with ACVR1B; 1% in the assay with ACVR1. The “%Inh” value in the assay on ACVR2A was found to be 16%; in the assay with ACVR2B, 13%; in the assay on ACVRL1 it was 18%; with ADCK3, 16%; in the assay on ADCK4 it was 0%; in the assay with AKT1 it was 0%. The “%Inh” value is recorded as 9% in the assay with AKT2; 0% in the assay on AKT3; 0% with ALK; 20% in the assay on AMPK-alpha1; 21% in the assay on AMPK-alpha2; 2% in the assay with ANKK1. For the same molecule, the entries for the “%Inh” value in the assay on ARK5 and in the assay with ASK1 were 0% and 1%, respectively.
For `CN(c1ccc(NC(=O)Nc2cc(C(F)(F)F)ccc2F)cc1)c1ccnc(Nc2ccc(S(N)(=O)=O)cc2)n1` [GW809893], the “%Inh” value is 9% with AAK1 (setting [1]); 98.1% in the assay with ABL1-nonphosphorylated; 75% in the assay with ABL1-phosphorylated; 98.5% in the assay on ABL2; 1% with ACVR1B; 0% in the assay on ACVR1. The “%Inh” value is listed as 0% with ACVR2A; 14% in the assay on ACVR2B; 4% with ACVRL1; 0% with ADCK3; 7% in the assay with ADCK4; 17% in the assay with AKT1. The “%Inh” value was 11% in the assay on AKT2; 9% in the assay on AKT3; 73% with ALK; 27% in the assay on AMPK-alpha1; 19% with AMPK-alpha2; 78% in the assay on ANKK1. Besides, the entries for the “%Inh” value in the assay on ARK5 and with ASK1 were 1% and 0%, respectively.
For the molecule `Cc1occc1-c1ncc(OC[C@@H](N)Cc2c[nH]c3ccccc23)cc1-c1ccc2[nH]nc(C)c2c1.O=C(O)C(F)(F)F` [GSK682037], the “%Inh” value in the assay on AAK1 (setting [1]) is reported as 61%; in the assay with ABL1-nonphosphorylated, 13%; in the assay on ABL1-phosphorylated it was 33%; in the assay on ABL2, 47%; in the assay with ACVR1B, 8%; in the assay on ACVR1, 0%. Also, the “%Inh” value in the assay on ACVR2A amounted to 0%; in the assay with ACVR2B, 0%; with ACVRL1 it was 0%; with ADCK3, 25%; in the assay on ADCK4, 82%; with AKT1, 97%. Besides, the “%Inh” value in the assay with AKT2 is reported as 99.8%; in the assay on AKT3 it was 87%; in the assay on ALK it was 24%; in the assay with AMPK-alpha1 it was 12%; with AMPK-alpha2, 0%; in the assay with ANKK1, 0%. Moreover, the “%Inh” value with ARK5 and with ASK1 was 0% throughout.
As for `Cc1cccc(Nc2nc(N[C@H]3CCNC3)ncc2C(N)=O)c1.Cl` [GSK2197149], the “%Inh” value with AAK1 (1 µM) is reported as 75%; with ABL1-nonphosphorylated, 40%; in the assay on ABL1-phosphorylated, 66%; with ABL2, 25%; in the assay on ACVR1B, 0%; in the assay on ACVR1, 0%. Also, the “%Inh” value in the assay with ACVR2A is listed as 2%; in the assay with ACVR2B it was 7%; in the assay with ACVRL1, 0%; in the assay with ADCK3, 28%; with ADCK4 it was 0%; in the assay on AKT1, 0%. The “%Inh” value in the assay with AKT2 is listed as 7%; with AKT3 it was 0%; with ALK, 47%; in the assay with AMPK-alpha1, 22%; with AMPK-alpha2, 33%; in the assay on ANKK1, 79%. The “%Inh” value in the assay with ARK5 amounted to 34%; with ASK1, 0%.
